From PubChem BioAssay
VP16 counter: VP16 counterscreen qHTS for inhibitors of ROR gamma transcriptional activity | Potency, µM (highest dose often 53.6 µM), without a hit: at the top dose activity, negative = inhibition, hits mostly inhibitors | Drosophila S2 Gal4-VP16 UAS-luciferase, luminescence, 20 h | hit rate 3.5% among 310,000;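 also: Gal4-VP16 expression switched on by copper sulfate through the metallothionein promoter; potency is read from the fitted curve at half-maximal effect; nearly all actives have a fitted effect of over 50% in size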
B2AR arrestin: qHTS assay of beta-arrestin-biased ligands of beta2-adrenergic receptor | beta-arrestin recruitment to beta2AR, cell-based reporter | Potency, µM (series often up to 46.1 µM), for the others: at the top dose activation, usual class: activators | hit rate 0.02% among 330,000;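 also: potency is read from the fitted curve at half-maximal effect; 0% = DMSO controls and full agonism = EC100 isoproterenol or metaproterenol; nearly all actives have a fitted effect of over 65% in size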
Target sequence (P07550 whole entry, looked up): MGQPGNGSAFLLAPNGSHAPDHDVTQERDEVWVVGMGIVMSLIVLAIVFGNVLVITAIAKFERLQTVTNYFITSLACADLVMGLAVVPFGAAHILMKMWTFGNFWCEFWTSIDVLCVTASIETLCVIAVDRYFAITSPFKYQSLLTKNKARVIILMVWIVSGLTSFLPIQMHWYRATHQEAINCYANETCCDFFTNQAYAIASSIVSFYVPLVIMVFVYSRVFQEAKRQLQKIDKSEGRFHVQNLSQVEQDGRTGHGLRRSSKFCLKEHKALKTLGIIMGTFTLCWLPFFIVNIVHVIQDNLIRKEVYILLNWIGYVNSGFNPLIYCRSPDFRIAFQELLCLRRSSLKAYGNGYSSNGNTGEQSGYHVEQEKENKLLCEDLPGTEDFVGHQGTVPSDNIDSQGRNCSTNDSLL
RORg inh: qHTS for inhibitors of ROR gamma transcriptional activity | hit rate 5.4% among 310,000 | Potency, µM (highest dose often 53.6 µM), inactives show at the highest dose activity change, negative = inhibition, most hits filed as inhibitors | AID 2551, 2010 | Nuclear receptor ROR-gamma (Mus musculus), P51450 | Drosophila S2 Gal4-RORgamma UAS-luciferase reporter, 20 h; also: potency is read from the fitted curve at half-maximal effect; nearly all actives have a fitted effect of over 60% in size
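Luciferase reporter read in Schneider cells carrying Gal4-RORγ (mouse) and UAS-Photinus luciferase; cells given compound 1 h before 700 uM copper sulfate induction, then incubated 20 h at ambient temperature.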
ELG1 repair inh: qHTS screen for small molecules that inhibit ELG1-dependent DNA repair in human embryonic kidney (HEK293T) cells expressing luciferase-tagged ELG1. HEK293T ELG1-luciferase reporter, luminescence, 16 h; DNA damage induced by 5-fluorouridine. Potency, µM (titrated, usually from 46.1 µM), for inactives: at the top dose activity change, negative = inhibition, most hits filed as inhibitors. hit rate 2.3% among 330,000. AID 504467, 2011; also: potency is read from the fitted curve at half-maximal effect; nearly all actives have a fitted effect of over 55% in size
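5-Fluorouridine DNA damage + compound/DMSO, 2,000 cells/well, 16 h, 37 °C/5% CO2. ONE-Glo, 30 min RT, luminescence. Readout = decrease in reporter signal.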
TSHR antag: Antagonists of the Thyroid Stimulating Hormone Receptor: HTS campaign; AID 504810, 2011; activity change, negative = inhibition, % at 11.5 µM; hit rate 0.2% among 330,000; TSHR-expressing cells, TSH-stimulated cAMP HTRF, 2 h; stronger effect = lower value;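 active = activity change below a set negative limit, meaning inhibition stronger than a set level, cut at about -70% in these data; inconclusive = activity change between two set negative limits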
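Antagonism was scored as loss of TSH-driven cAMP in TSHR cells, stimulated with 4nM TSH (EC80) for 2 hours at 37 deg C and detected by homogeneous HTRF competition immunoassay.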
Starred values were filed as active, the others as inactive; ? = inconclusive; nt = not tested or not shown; [ ] = remark or other dose. Rows were chosen to be rich in hits. Some 7.5% of all compounds tested hit in one or more screens of this group. Unless noted, calls follow the shape of the dose curve; as a rule, active = well fitted curve in the direction sought with a large enough effect; inconclusive = small, poorly fitted or top-dose-only effect, or another doubt; inactive = no such curve, though single readings can be large; an effect the other way counts as inactive or inconclusive. Unless noted, % is scaled to controls: 0 for no effect and ±100 for the full control effect.

SMILES	VP16 counter	B2AR arrestin	RORg inh	ELG1 repair inh	TSHR antag
CCN(CC)S(=O)(=O)c1ccc(/C=C/C(=O)Nc2ccc(N3CCOCC3)cc2)cc1	0.9%	-0.4%	35.6%	5.17µM*	-11.1
COCCn1c(SCC(=O)c2[nH]c(C)c(C(C)=O)c2C)nc2ccccc21	12.6%	0.1%	12.6%	25.9µM*	-11.4
O=[N+]([O-])c1ccc(NC(=S)NCCc2ccccc2)cc1	15.5%	-0.3%	-12.2%	?	?
NC(=S)N/N=C/c1ccc2ccccc2c1	?	-1.5%	?	?	3.2
COc1ccc(OC)c(CNn2c(-c3cccc(C)c3)nc3ccccc3c2=O)c1	-5.1%	-1.9%	7.4%	18.4µM*	0.1
COc1cccc(/C=N/Nc2ncnc3scc(-c4ccccc4)c23)c1OC	3.16µM*	-0.1%	3.98µM*	14.6µM*	-0.4
CCN(c1ccccc1)S(=O)(=O)c1cc(C(=O)Nc2ccccc2Cl)ccc1F	?	-0.5%	34.8%	-16.8%	-1.9
O=C(c1ccc2c(=O)n(C3CCCC3)c(=S)[nH]c2c1)N1CCCCCC1	1µM*	-0.2%	1.26µM*	1.83µM*	-41.8
Cc1ccccc1C(=O)NNC(=O)c1cccn1C	nt	-0.6%	nt	?	nt
COc1cc(C(=S)N2CCCC2)ccc1OS(=O)(=O)c1ccc(NC(C)=O)cc1	6.6%	-0.2%	47.5%	?	-35.0
Cc1ccc(S(=O)(=O)N2CCN(C(=O)CCC(=O)NCc3cccc(C(F)(F)F)c3)CC2)cc1	nt	-0.3%	nt	6.4%	-0.1
CC1CCCCC1NC(=S)Nc1cccc(S(=O)(=O)N(C)C)c1 (centres undefined)	4.8%[10 µM]	0.1%	?	-18.2%	-4.6
CCN1CCN(Cc2ccc(NC(=O)c3cc(NC(=O)c4cncc(-c5ccc(C#N)cc5)c4)cc(OC)c3)cc2C(F)(F)F)CC1	3.55µM*	-0.7%	2.82µM*	25.5%	3.2
O=C(c1sccc1Cl)N1CCN(Cc2ccc3c(c2)OCO3)CC1	1.9%	0.2%	-0.2%	20.6µM*	-7.6
S=C(NCCN(C1CCCCC1)C1CCCC1)Nc1cccc(Cl)c1	?	0.3%	17.8µM*	?	-1.8
COCC1=Cc2cc3c(cc2C(C(C(=O)OC)C(=O)OC)N1C(=O)OC)OCO3 (centres undefined)	-4.8%	nt	0.7%	nt	nt
CC(=O)Nc1ccn(C2OC(C(COC(C)=O)NC(=O)C(C)NC(=O)OC(C)(C)C)C(OC(C)=O)C2OC(C)=O)c(=O)n1 (centres undefined)	-6.3%	nt	-11.1%	nt	nt
COc1cccc(-n2c(CN3CCN(c4ccccc4)CC3)nc3ccc([N+](=O)[O-])cc3c2=O)c1	-7.4%	0.3%	-6.3%[10 µM]	18.4µM*	1.5
O=S(=O)(c1ccccc1OC(F)(F)F)N1CCN(c2ccnc3cc(Cl)ccc23)CC1	-15.0%	-0.5%	41.3%	20.6µM*	-7.7
O=[N+]([O-])c1cc([N+](=O)[O-])c2c(=Nc3ccccc3)n(-c3ccccc3)n(O)c2c1	?	7.2%	12.6µM*	-6.2%	-7.4
COc1cccc(-n2nc(C#N)c(Cl)cc2=O)c1	7.08µM*	-0.2%	3.55µM*	?	-37.2
O=C(COc1ccccc1)Nc1ccccc1C(=O)NC1CC1	nt	0.0%	nt	0.0%	-1.0
COc1ccc(C(=O)N2CCN(C(=O)C3CCCO3)CC2)cc1[N+](=O)[O-] (centres undefined)	nt	0.0%	nt	9.1%	-0.4
Cc1cc(C)c2nc(NC(=O)c3cc(C)on3)sc2c1	?	0.0%	4.47µM*	?	1.6
CNC(=S)N1N=C(c2cccs2)CC1c1ccc(OC)cc1 (centres undefined)	-8.6%	7.1%	20µM*	17.7%	-10.9
